Measurements reported in paper PMC7819943, “Rice protein-binding microarrays: a tool to detect cis-acting elements near promoter regions in rice”.
In all, about 39,000 sequences were measured (“fluorescence intensity (a.u.)”: median about 4,300, highest 2% from about 39,000 on). The sample holds the highest values, similar sequences and a random draw of the others, so the mix is not that of the screen.

biological target: T1, OsSMF1 (Oryza sativa, UniProt Q6ZLB0 1-436); test: protein-binding microarray (RPBM); PBS, 2% BSA, 51.3 ng/ul salmon testes DNA, 50 uM zinc acetate, 200 nM TF, 25 C, 1 h; high values mean tight binding; details: protein: recombinant; tags: N-terminal polyhistidine and DsRed monomer fusion (pET32a); chain copies: 2; label: CyDye5-dUTP incorporated in the synthesized complementary strand; 3' TTTTT single-stranded linker to array surface; dsDNA, one strand shown
T1 sequence: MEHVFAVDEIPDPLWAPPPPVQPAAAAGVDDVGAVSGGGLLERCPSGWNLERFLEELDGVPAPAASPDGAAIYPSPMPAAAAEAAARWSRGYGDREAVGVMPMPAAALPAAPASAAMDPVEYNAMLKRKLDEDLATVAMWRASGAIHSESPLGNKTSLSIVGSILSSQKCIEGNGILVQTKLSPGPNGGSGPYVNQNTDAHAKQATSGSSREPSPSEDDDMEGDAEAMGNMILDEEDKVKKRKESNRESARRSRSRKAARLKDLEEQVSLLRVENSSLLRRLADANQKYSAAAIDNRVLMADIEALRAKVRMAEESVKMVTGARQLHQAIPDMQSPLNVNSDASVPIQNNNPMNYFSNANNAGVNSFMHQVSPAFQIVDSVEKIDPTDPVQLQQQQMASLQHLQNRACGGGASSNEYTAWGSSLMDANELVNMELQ
In short: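 The binding signal for each feature is its fluorescence intensity in arbitrary units. An Axon 4000B scanner was used to read a custom Agilent array that had been made double-stranded with Cy5-dUTP primer extension, blocked with 2% BSA, incubated at 25 °C for 1 h with 200 nM protein in PBS, 2% BSA, salmon testes DNA and 50 µM zinc acetate, and washed. The protein was an N-terminal polyhistidine–DsRed transcription factor fusion from E. coli BL21-CodonPlus, purified on Ni–NTA.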

Row | Sequence | binding signal
1 | GTCCAGCCTCCTCCTCCGCTGACCTCCTCGCGGTCTTCTCCGGAGTCACCTAGTGCAG | 4520 fluorescence intensity (a.u.)
2 | CTCCTTGTCCACGTGGCGGCCTCCGATTCGCTGCCACCTCCGGAGTCACCTAGTGCAG | 23900 fluorescence intensity (a.u.)
3 | CGGCGGCTTCTTGTTGGTGACGCCGCACGGCATGGTTGATCGGAGTCACCTAGTGCAG | 5370 fluorescence intensity (a.u.)
4 | GCGGAGCCGACGCGGCGGCGATGCTCGGCCGCGTGGCGGTCGGAGTCACCTAGTGCAG | 3840 fluorescence intensity (a.u.)
5 | TCCCCACATCACCCAACACGAGCTCACCACCACCACCACCCGGAGTCACCTAGTGCAG | 3500 fluorescence intensity (a.u.)
6 | CAGTCAGTCAGTAGGTTCCCAGAATTTTCTCCCTGCAAACCGGAGTCACCTAGTGCAG | 50200 fluorescence intensity (a.u.)
7 | ATCGATCAGGCAATGAACCCATTATTGTTTGCCTCCAAAACGGAGTCACCTAGTGCAG | 34100 fluorescence intensity (a.u.)
8 | GGAACATGTATGCACCGAACCTGGTGCATGTCCACGTTCACGGAGTCACCTAGTGCAG | 3740 fluorescence intensity (a.u.)
9 | AAAGTTTCATGCCTGAGATGTTATGTTACGTGTCTATCCACGGAGTCACCTAGTGCAG | 7680 fluorescence intensity (a.u.)
10 | GATTCGTCTCGCGATTTCCATTCAAACTGTGCAATTAGTTCGGAGTCACCTAGTGCAG | 28000 fluorescence intensity (a.u.)
11 | TTGTACCAGCTAACTCATCACCACGCAGGCCAGAGTAGTACGGAGTCACCTAGTGCAG | 45900 fluorescence intensity (a.u.)
12 | CCGCCTGACACGTGTAAGAGCAAGTTTAATAGTATAGCCCCGGAGTCACCTAGTGCAG | 13800 fluorescence intensity (a.u.)
13 | CATAGCCCTCTGTCGCGGGCGCCGCTGTCCACCGTCCTCCCGGAGTCACCTAGTGCAG | 43900 fluorescence intensity (a.u.)
14 | ATTGGTATGGTATATTCATACCATAACATAAGAACAATAACGGAGTCACCTAGTGCAG | 21200 fluorescence intensity (a.u.)
15 | GCTGAGCAGGAGAGGGGCGCCGATCTCCATCCGGCGAGCACGGAGTCACCTAGTGCAG | 5450 fluorescence intensity (a.u.)
16 | CTATAAACTTAGTTAAACTAAAGCTGCTATTTAACTTTGACGGAGTCACCTAGTGCAG | 3280 fluorescence intensity (a.u.)
17 | TACTGTAGCACCACATTGTCAATCATGGCGCAATTATGCTCGGAGTCACCTAGTGCAG | 12900 fluorescence intensity (a.u.)
18 | CGCCAACACGACGCTGTGCCGTGGCGCGCCGACAATCATCCGGAGTCACCTAGTGCAG | 3600 fluorescence intensity (a.u.)
19 | GATACGCGGCGGCTGAGTCAGCGTGGGACCCACGTGGGCCCGGAGTCACCTAGTGCAG | 13000 fluorescence intensity (a.u.)
20 | ATGTTATCGTGCTAGTGTCAGCACATTCTCACTGATATTACGGAGTCACCTAGTGCAG | 5330 fluorescence intensity (a.u.)
21 | TTAAATGGTCATTCCTGTGTTTTACAATCATATATCTTACCGGAGTCACCTAGTGCAG | 3990 fluorescence intensity (a.u.)

Row | Sequence | binding signal
22 | GTATATGCGTCATGTGCGTCTTCCCTGTCACGAGTGCGTGCGGAGTCACCTAGTGCAG | 7200 fluorescence intensity (a.u.)
23 | GTGTCATTTCATTCACTGGTCGGCTATATCTGGGCATATGCGGAGTCACCTAGTGCAG | 53800 fluorescence intensity (a.u.)
24 | CTGGACAGGAAGCAAAGCTCCTGACACGCCCAGCCGTCCCCGGAGTCACCTAGTGCAG | 3220 fluorescence intensity (a.u.)
25 | TTAACGTGTACCACTACATGCATGCAGTGACGACAGTCAGCGGAGTCACCTAGTGCAG | 3150 fluorescence intensity (a.u.)
26 | GTGTGTGTGTGTGCTGCGTGTGCGTGTGCGCGCGCGTGCCCGGAGTCACCTAGTGCAG | 5210 fluorescence intensity (a.u.)
27 | TGTAACTATTCTCGCGACACGTACACACCAACACATAAACCGGAGTCACCTAGTGCAG | 4520 fluorescence intensity (a.u.)
28 | ACAAGTTGGAGCTACTTTCTTTTGAAATGACAGATCAACTCGGAGTCACCTAGTGCAG | 3250 fluorescence intensity (a.u.)
29 | CCACCATGGCATGCCACGTCAACACACAGAGTGGGTTGGACGGAGTCACCTAGTGCAG | 17900 fluorescence intensity (a.u.)
30 | TAACCATGGTCTTGCCTACGTGGCGTGCCACGTAGACGATCGGAGTCACCTAGTGCAG | 34300 fluorescence intensity (a.u.)
31 | CCTTCCGTTCGACGCGACACGCGAGTCATTGCTGCCACCACGGAGTCACCTAGTGCAG | 3680 fluorescence intensity (a.u.)
32 | TCCTTGTCGCGCTGCCATCGCCACCCAATGCCATCGAGCTCGGAGTCACCTAGTGCAG | 49600 fluorescence intensity (a.u.)
33 | GCCTTCTTCCTCGCCTGCGGCCGTCTCCGCCACCTCGACCCGGAGTCACCTAGTGCAG | 4040 fluorescence intensity (a.u.)
34 | TATGAAAGTTTTCGATGTGATGTAATGTGATGGAAAGTTACGGAGTCACCTAGTGCAG | 3140 fluorescence intensity (a.u.)
35 | ATTCCTATCATTGGAGTATGTGTGCACGTCATTAGTGCCACGGAGTCACCTAGTGCAG | 6500 fluorescence intensity (a.u.)
36 | GCAGGGCAGGCTGACAGCTCATCTTCTCAGAGGATCCGATCGGAGTCACCTAGTGCAG | 5100 fluorescence intensity (a.u.)
37 | AAGAGGGAGGGGAGGGTTCGCGAACCAGTAGAAAACGGCTCGGAGTCACCTAGTGCAG | 3390 fluorescence intensity (a.u.)
38 | TTAATGATTTTATTTGAATGGATCAGGGTCCAATTTGCTGCGGAGTCACCTAGTGCAG | 55800 fluorescence intensity (a.u.)
39 | CCCCGCTTCGCCGCCGGCCGCCTCTCTCTTCTCAAGAGTCCGGAGTCACCTAGTGCAG | 3340 fluorescence intensity (a.u.)
40 | TTAGTGTCTGCATTGGATATGAGTCACGGGTTCTTGGTTACGGAGTCACCTAGTGCAG | 12600 fluorescence intensity (a.u.)
41 | CCATATAGGAATTTAAAACTAACTAAAATTCGGAATAAACCGGAGTCACCTAGTGCAG | 3400 fluorescence intensity (a.u.)
42 | CTCTCCCAGCGGTAATGGAGGGCGGTTTTGCTGACGTGGCCGGAGTCACCTAGTGCAG | 58300 fluorescence intensity (a.u.)
